Source: PubChem BioAssay (NCATS)
Records with an inconclusive call do not appear. Calls of active or inactive are those of the source. Unless noted, calls follow the shape of the dose curve; as a rule, active = well fitted inhibition curve with a large enough effect; inconclusive = small, poorly fitted or top-dose-only effect; inactive = flat fitted curve, though single readings scatter.

What was measured:
[1] = AP1 Signaling Pathway (AID 357; active = well fitted curve in either direction with a large enough effect, not every such curve was filed as active; also: % is scaled to controls: 0 for no effect and ±100 for the full control effect); conditions: ME-180 AP-1-bla reporter, EGF-induced, beta-lactamase ratio, 5 h; series mostly up to 17.2 µM
Method in brief: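 ME-180 cells with beta-lactamase reporter under AP-1 response element, stimulated with EC50 EGF; compounds tested in titration series, 5 h at 37 °C. CCF4 substrate added 2.5 h at room temperature; 460/530 nm emission ratio gave %activity and AC50.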

[2] = target: Cytochrome P450 1A2 (Homo sapiens) (UniProt P05177); experiment: p450-cyp1a2 (AID 410; calls by dose curve; also: potency is read from the fitted curve at half-maximal effect;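 as to activity change, negative = inhibition: -100% = full effect of reference inhibitor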); conditions: recombinant CYP1A2, luciferin-ME demethylation, luminescence; series mostly up to 25.6 µM
Method in brief: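 Inhibition was calculated relative to 57 uM furafylline (full inhibition). The reaction used human CYP1A2 at 20nM with Luciferin-ME at its Km, 100uM, driven by an NADPH-regenerating system for 60 min at room temperature.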

[3] = NFAT Signaling Pathway (AID 444; active = well fitted curve in either direction with a large enough effect, not every such curve was filed as active;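 also: carbachol stimulus at about its EC50 of 1 µM final; % is scaled to controls: 0 for no effect and ±100 for the full control effect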); conditions: Jurkat NFAT-bla M1, carbachol, beta-lactamase ratio, 5 h; at 17.2 µM (top of the series) unless noted
Method in brief: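 Read-out: CCF4 FRET ratio (460 nm/530 nm) after 1 h RT dye loading, used for %activity and AC50 from titration series. Cells: Jurkat NFAT-β-lactamase/M1 line, treated with compound plus 1 uM carbachol for 5 h, 37 °C.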

[4] = Stat Signaling Pathway (AID 446; active = well fitted curve in either direction with a large enough effect, not every such curve was filed as active;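 also: ME-180 cervical cancer cells given 40 pM IL-6 alongside compound; SIE-controlled beta-lactamase reporter measured as 460/530 nm FRET emission ratio; % is scaled to controls: 0 for no effect and ±100 for the full control effect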); conditions: ME-180 SIE beta-lactamase reporter, IL-6 stimulated, 5 h; series mostly up to 17.2 µM
Method in brief: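 ME-180 cells carrying a SIE-driven beta-lactamase reporter are stimulated with 40 pM IL-6 for 5 h at 37C in the presence of compound. The 460/530 nm FRET substrate ratio is read after 2.5 h at RT. Data are normalised to 300 pM IL-6 and to 125 nM JAK inhibitor controls.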

[5] = target: Glucocorticoid receptor (Homo sapiens) (UniProt P04150); experiment: GR-GFP Redistribution (AID 450;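 active = compounds whose dose series gives a full or clear partial fitted curve of increased nuclear translocation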; also: potency is read from the fitted curve at half-maximal effect); conditions: U2OS GR-GFP nuclear translocation, laser cytometry, 2 h
[6] = target: Glucocorticoid receptor (Homo sapiens) (UniProt P04150); experiment: GR-EFC Redistribution (AID 451; calls by dose curve; also: potency is read from the fitted curve at half-maximal effect); conditions: CHO-K1 GR-EFC translocation, beta-gal luminescence, 2 h
Method in brief: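 Translocation of GR-ED fusion to nuclear EA restores b-gal, read by luminescence after 1 h room-temperature detection. Engineered CHO-K1 biosensor cells, 1,000/well, exposed 2 h at 37 C to titrations up to 46 uM final.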

[7] = target: Mitogen-activated protein kinase 10 (Mus musculus) (UniProt Q61831); experiment: JNK3 AlphaScreen Assay (AID 530; active = well fitted curve in either direction with a large enough effect, not every such curve was filed as active;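 also: kinase came from lysate of stimulated human HepG2 cells; signal reports phosphorylation of biotinylated GST-cJun 1-79 at Ser73 with 10 µM ATP; % is scaled to controls: 0 for no effect and ±100 for the full control effect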); conditions: JNK3 lysate, c-Jun phosphorylation; series mostly up to 25.6 µM
Method in brief: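 Room-temperature AlphaScreen kinase assay; pre-activated HepG2 lysate as JNK3 source, biotin-GST-cJun(1-79) substrate, 10 uM ATP, compound 15 min preincubation.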

[8] = target: 3',5'-cyclic-AMP phosphodiesterase 4B (Homo sapiens) (UniProt Q07343); experiment: qHTS Assay for Inhibitors of PDE-IV (AID 607; active = well fitted activation curve with a large enough effect in the main read-out, with a control signal flat, not every such curve was filed as active; also: % of control where 0% means no effect); conditions: HEK293 ACTOne CNG channel cells, membrane potential fluorescence; series mostly up to 22.9 µM
Method in brief: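 HEK293 ACTOne cells with CNG channel (1000/well), endogenous PDE4; membrane potential dye, compounds up to 22.9 uM final. Fluorescence Ex 535/Em 590; RO 20-1724 (100 uM final) as reference.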

[9] = qHTS Assay for Lipid Storage Modulators (AID 1519; calls by dose curve); conditions: Drosophila S3 cells, BODIPY lipid droplet/cell ratio, laser cytometry, cells loaded with oleic acid; for activity change, negative = inhibition: at 25.7 µM (top of the series)
Method in brief: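 Cells seeded at 5,000 per well were treated with compounds over a concentration series and loaded with oleic acid (400 uM, as added). Lipid droplet fluorescence (488 nm excitation, 500-530 nm channel) was read by laser-scanning cytometry and normalized to 20 uM Triacsin C.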

[10] = target: Ubiquitin carboxyl-terminal hydrolase 1 (Homo sapiens) (UniProt O94782); experiment: Inhibitors of USP1/UAF1: Pilot qHTS (AID 504865); conditions: purified USP1/UAF1, Ub-rhodamine cleavage fluorescence; series mostly up to 114 µM;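 also: rhodamine fluorescence freed from ubiquitin-rhodamine substrate followed over time; top concentration of the series differs between compounds; % is scaled to controls: 0 for no effect and ±100 for the full control effect; nearly all actives have a fitted effect of over 35% in size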
Method in brief: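 USP1/UAF1 complex (1nM) preincubated with compound 15 min at room temperature, then Ub-Rho substrate (150nM final) added. Fluorescence read kinetically at 480/540 nm, 6 reads every 60 seconds. Buffer: 50mM HEPES pH 7.8, 0.5mM EDTA, 0.1 mg/ml BSA, 1mM TCEP, 0.01% Tween-20.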

[11] = target: Luciferin 4-monooxygenase (Photinus pyralis) (UniProt P08659); experiment: Biochemical firefly luciferase enzyme assay for NPC (AID 624030);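 also: purified P. pyralis luciferase at 10 nM with luciferin and ATP substrate; 0% = DMSO and -100% = full luciferase inhibition by PTC124 control; nearly all actives have a fitted effect of over 70% in size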; conditions: purified P. pyralis luciferase, luminescence, 5 min; series mostly up to 24.9 µM
Method in brief: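 Direct inhibition of firefly luciferase enzyme (10 nM final, 50 mM Tris Acetate) assessed by luminescence within 5 minutes. Percent activity scaled between DMSO and PTC124 positive control, with concentration-effect curves classified by fit quality and response.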

[12] = qHTS profiling for inhibitors of Plasmodium falciparum proliferation (AID 504749); also: nearly all actives have a fitted effect of over 60% in size; also: potency is read from the fitted curve at half-maximal effect;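 as to activity, negative = inhibition: 0% = DMSO vehicle and full inhibition = artemisinin control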; conditions: P. falciparum in erythrocytes, SYBR Green DNA, 72 h
Method in brief: (§1)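 Three-day growth assay of blood-stage parasites in erythrocytes (0.3% parasitemia, 2.5% hematocrit) at 37 C, 5% CO2, quantified by SYBR Green DNA staining after overnight detergent lysis.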

FAB9 = experiment: as above; conditions: P. falciparum in erythrocytes, SYBR Green DNA, 72 h; series mostly up to 12.8 µM
Method in brief: as §1

JCK = experiment: as above; conditions: P. falciparum in erythrocytes, SYBR Green DNA, 72 h; series mostly up to 12.8 µM
Method in brief: as §1

PC49 = experiment: as above; conditions: P. falciparum in erythrocytes, SYBR Green DNA, 72 h; series mostly up to 12.8 µM
Method in brief: as §1

C2A = experiment: as above; conditions: P. falciparum in erythrocytes, SYBR Green DNA, 72 h; series mostly up to 12.8 µM
Method in brief: as §1

CP217 = experiment: as above; conditions: P. falciparum in erythrocytes, SYBR Green DNA, 72 h; series mostly up to 12.8 µM
Method in brief: as §1

CP238 = experiment: as above; conditions: P. falciparum in erythrocytes, SYBR Green DNA, 72 h; series mostly up to 12.8 µM
Method in brief: as §1

CP250 = experiment: as above; conditions: P. falciparum in erythrocytes, SYBR Green DNA, 72 h; series mostly up to 12.8 µM
Method in brief: as §1

SC27B = experiment: as above; conditions: P. falciparum in erythrocytes, SYBR Green DNA, 72 h; series mostly up to 12.8 µM
Method in brief: as §1

[13] = measured here: cell count channel max response
[14] = measured here: lipid channel max response
[15] = at 12.8 µM (top of the series), parasite line A
[16] = at 12.8 µM (top of the series), parasite line B

Chain of 3',5'-cyclic-AMP phosphodiesterase 4B (Homo sapiens) (Q07343 whole entry, looked up): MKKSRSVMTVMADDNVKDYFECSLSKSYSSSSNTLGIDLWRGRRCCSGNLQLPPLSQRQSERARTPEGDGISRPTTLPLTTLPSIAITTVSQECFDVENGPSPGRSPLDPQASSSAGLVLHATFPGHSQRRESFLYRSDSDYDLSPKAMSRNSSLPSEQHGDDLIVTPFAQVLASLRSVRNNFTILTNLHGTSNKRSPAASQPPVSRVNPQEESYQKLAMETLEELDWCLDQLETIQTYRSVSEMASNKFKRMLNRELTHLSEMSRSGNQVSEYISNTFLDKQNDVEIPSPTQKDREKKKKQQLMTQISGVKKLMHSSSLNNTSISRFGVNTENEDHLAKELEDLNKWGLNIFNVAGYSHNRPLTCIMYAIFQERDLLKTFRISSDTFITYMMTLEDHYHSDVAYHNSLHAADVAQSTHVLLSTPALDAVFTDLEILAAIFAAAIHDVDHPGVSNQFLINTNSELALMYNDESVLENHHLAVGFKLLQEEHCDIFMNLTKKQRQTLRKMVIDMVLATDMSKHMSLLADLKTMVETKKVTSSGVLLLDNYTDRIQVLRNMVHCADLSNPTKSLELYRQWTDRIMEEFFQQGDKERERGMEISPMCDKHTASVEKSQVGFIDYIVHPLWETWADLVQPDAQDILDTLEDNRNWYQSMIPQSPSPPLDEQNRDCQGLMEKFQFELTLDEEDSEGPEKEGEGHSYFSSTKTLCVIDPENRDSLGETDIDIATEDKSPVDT
Chain of Glucocorticoid receptor (Homo sapiens) (P04150 whole entry, looked up, the tested form may be a part): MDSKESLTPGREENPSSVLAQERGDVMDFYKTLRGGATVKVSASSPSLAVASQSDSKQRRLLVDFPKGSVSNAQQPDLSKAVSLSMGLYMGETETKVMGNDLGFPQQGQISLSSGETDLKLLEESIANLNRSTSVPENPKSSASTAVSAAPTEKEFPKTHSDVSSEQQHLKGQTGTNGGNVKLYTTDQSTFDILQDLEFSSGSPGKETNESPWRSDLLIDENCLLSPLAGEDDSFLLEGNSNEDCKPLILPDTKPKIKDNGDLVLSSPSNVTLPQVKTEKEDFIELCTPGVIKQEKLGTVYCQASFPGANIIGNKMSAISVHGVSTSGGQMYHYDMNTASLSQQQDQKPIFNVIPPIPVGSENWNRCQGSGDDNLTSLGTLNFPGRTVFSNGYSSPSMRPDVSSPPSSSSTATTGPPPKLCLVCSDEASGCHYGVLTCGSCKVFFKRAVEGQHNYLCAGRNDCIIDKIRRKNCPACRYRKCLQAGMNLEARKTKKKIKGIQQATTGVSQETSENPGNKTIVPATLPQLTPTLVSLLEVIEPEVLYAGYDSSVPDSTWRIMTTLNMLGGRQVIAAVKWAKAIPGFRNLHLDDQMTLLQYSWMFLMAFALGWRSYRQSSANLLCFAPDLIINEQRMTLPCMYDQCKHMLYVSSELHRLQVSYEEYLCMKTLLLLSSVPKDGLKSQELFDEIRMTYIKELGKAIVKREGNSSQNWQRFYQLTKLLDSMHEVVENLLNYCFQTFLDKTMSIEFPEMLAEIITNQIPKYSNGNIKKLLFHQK
Chain of Cytochrome P450 1A2 (Homo sapiens) (P05177 whole entry, looked up): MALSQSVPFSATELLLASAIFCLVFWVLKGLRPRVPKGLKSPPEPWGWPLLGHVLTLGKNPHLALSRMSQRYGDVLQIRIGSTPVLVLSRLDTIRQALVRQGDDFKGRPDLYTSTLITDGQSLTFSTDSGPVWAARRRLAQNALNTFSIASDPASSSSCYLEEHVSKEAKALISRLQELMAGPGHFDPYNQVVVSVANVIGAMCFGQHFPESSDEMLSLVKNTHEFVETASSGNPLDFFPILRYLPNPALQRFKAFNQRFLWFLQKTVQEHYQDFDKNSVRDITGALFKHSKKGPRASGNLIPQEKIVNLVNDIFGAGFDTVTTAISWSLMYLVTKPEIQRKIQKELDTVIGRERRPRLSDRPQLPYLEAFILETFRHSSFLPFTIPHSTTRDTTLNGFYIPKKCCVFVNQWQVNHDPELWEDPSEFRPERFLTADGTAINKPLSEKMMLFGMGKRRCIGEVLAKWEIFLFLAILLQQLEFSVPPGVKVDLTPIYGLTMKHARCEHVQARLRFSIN
Chain of Luciferin 4-monooxygenase (Photinus pyralis) (P08659 whole entry, looked up): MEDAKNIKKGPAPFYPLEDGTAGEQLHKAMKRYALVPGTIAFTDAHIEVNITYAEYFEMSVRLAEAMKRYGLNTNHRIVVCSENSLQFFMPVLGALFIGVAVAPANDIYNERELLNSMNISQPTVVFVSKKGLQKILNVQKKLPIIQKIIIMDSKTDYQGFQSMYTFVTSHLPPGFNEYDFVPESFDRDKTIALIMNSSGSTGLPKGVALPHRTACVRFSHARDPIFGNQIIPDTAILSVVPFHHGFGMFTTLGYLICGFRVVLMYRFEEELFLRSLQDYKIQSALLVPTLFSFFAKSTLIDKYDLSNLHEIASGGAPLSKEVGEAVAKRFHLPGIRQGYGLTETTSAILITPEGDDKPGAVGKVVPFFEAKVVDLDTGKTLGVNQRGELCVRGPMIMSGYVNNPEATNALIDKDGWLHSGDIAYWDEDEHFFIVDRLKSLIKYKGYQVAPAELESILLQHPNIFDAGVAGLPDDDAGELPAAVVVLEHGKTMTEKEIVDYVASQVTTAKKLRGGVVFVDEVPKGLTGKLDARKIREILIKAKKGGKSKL
Chain of Ubiquitin carboxyl-terminal hydrolase 1 (Homo sapiens) (O94782 whole entry, looked up): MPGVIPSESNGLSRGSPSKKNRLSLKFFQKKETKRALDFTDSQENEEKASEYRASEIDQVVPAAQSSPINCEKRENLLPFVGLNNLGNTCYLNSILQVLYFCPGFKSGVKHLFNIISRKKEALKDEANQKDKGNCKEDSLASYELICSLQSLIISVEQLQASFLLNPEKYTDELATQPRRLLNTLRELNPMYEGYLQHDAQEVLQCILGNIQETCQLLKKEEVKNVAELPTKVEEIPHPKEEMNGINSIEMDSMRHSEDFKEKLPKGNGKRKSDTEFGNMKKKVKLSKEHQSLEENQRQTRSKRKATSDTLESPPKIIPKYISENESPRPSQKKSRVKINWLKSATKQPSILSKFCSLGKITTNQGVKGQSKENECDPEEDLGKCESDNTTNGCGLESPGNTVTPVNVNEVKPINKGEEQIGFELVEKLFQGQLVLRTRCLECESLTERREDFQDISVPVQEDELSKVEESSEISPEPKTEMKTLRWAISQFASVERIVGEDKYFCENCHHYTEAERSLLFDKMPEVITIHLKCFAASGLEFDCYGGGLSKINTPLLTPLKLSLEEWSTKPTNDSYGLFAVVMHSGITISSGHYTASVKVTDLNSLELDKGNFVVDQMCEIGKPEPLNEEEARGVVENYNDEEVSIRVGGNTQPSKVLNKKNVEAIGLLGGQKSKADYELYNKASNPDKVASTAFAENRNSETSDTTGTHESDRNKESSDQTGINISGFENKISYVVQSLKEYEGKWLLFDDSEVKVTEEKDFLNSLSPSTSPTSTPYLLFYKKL

COc1cc(N)c(Cl)cc1C(=O)N[C@H]1CCN(CCCOc2ccc(F)cc2)C[C@H]1OC
inactive: outcome [1] | Potency [2] | activity change, negative = inhibition [3] -12.4% | outcome [4] | Potency [5] > 20.6 µM | Potency [6] > 20.6 µM | Potency [7] | outcome [8] | activity change, negative = inhibition [9] 2.27% | Potency [10] | Potency [11] | Potency (FAB9) | Potency (JCK) | Potency (PC49)
active: Potency ([12]; parasite line A) 3.55 µM
-1.69%: max response [9, 13]
0.873%: max response [9, 14]

Nc1c2ccccc2nc2c(O)cccc12
-4.09%: max response [9, 14]
-4.58%: max response [9, 13]
active: Potency [2] 6.31 µM
inactive: outcome [1] | activity change, negative = inhibition [3] -1.27% | outcome [4] | Potency [5] > 20.6 µM | Potency [6] > 20.6 µM | Potency [7] | outcome [8] | activity change, negative = inhibition [9] -0.346% | Potency [10]

C[C@@H]1CCc2cc(F)cc3c(=O)c(C(=O)O)cn1c23
-3%: max response [9, 13]
-1.83%: max response [9, 14]
inactive: outcome [1] | activity change, negative = inhibition [3] 7.91% | outcome [4] | Potency [5] > 20.6 µM | Potency [6] > 20.6 µM | Potency [7] | outcome [8] | activity change, negative = inhibition [9] -0.0799% | Potency [10]
active: Potency [2] 12.6 µM

CC(C)(C)NC[C@H](O)COc1cccc2c1CCC(=O)N2
-1.05%: max response [9, 14]
inactive: outcome [1] | Potency [2] | activity change, negative = inhibition [3] -6.75% | outcome [4] | Potency [5] > 20.6 µM | Potency [6] > 20.6 µM | Potency [7] | outcome [8] | activity change, negative = inhibition [9] -0.554% | Potency [10] | Potency [11] | activity, negative = inhibition [12, 15] 7.75% | activity, negative = inhibition [12, 16] -1.3% | Potency (C2A) | Potency (CP217) | Potency (CP238) | Potency (CP250) | Potency (FAB9) | Potency (PC49) | Potency (SC27B)
-2.13%: max response [9, 13]
active: Potency (JCK) 8.91 µM

CN1C(=O)C[C@H](c2ccccc2)C1=O
inactive: outcome [1] | Potency [2] | activity change, negative = inhibition [3] 35.9% | outcome [4] | Potency [5] > 20.6 µM | Potency [6] > 20.6 µM | Potency [7] | outcome [8] | activity change, negative = inhibition [9] 0.325% | Potency [10] | Potency [11] | activity, negative = inhibition ([12]; at 28.7 µM (top of the series), parasite line B) -2.97% | Potency (C2A) | Potency (CP217) | Potency (CP238) | Potency (CP250) | Potency (FAB9) | Potency (JCK) | Potency (PC49) | Potency (SC27B)
-28%: max response [9, 13]
-25.7%: max response [9, 14]

CO[C@]1(NC(=O)C2SC(=C(C(N)=O)C(=O)O)S2)C(=O)N2C(C(=O)O)=C(CSc3nnnn3C)CS[C@H]21 (some centres undefined)
0.185%: max response [9, 13]
inactive: outcome [1] | Potency [2] | activity change, negative = inhibition [3] 13.4% | outcome [4] | Potency [5] > 20.6 µM | Potency [6] > 20.6 µM | Potency [7] | outcome [8] | activity change, negative = inhibition [9] 0.935% | Potency [11] | activity, negative = inhibition [12, 15] -5.23% | activity, negative = inhibition [12, 16] -0.327% | Potency (C2A) | Potency (CP217) | Potency (CP238) | Potency (CP250) | Potency (FAB9) | Potency (JCK) | Potency (PC49) | Potency (SC27B)
1.63%: max response [9, 14]

C[N+]12CCC(CC1)[C@@H](OC(=O)C(O)(c1ccccc1)c1ccccc1)C2
inactive: outcome [1] | Potency [2] | outcome [4] | Potency [5] > 20.6 µM | Potency [6] > 20.6 µM | Potency [7] | outcome [8] | activity change, negative = inhibition [9] -3.29% | Potency [11] | activity, negative = inhibition [12, 15] 11.6% | activity, negative = inhibition [12, 16] 16% | Potency (C2A) | Potency (CP217) | Potency (CP238) | Potency (CP250) | Potency (FAB9) | Potency (JCK) | Potency (PC49) | Potency (SC27B)
active: activity change, negative = inhibition [3] -57.3%
-15%: max response [9, 14]
-12.1%: max response [9, 13]

C=CCN1C(=CCO)[C@H]2C[C@H]3[C@@H]1CC[C@@]31c3ccccc3N3C=C4[C@@H]5N(/C=C/2[C@H]31)c1ccccc1[C@]51CC[C@H]2[C@H]1C[C@@H]4/C(=C/CO)N2CC=C
inactive: outcome [1] | Potency [2] | activity change, negative = inhibition [3] -23.2% | outcome [4] | Potency [5] > 20.6 µM | Potency [6] > 20.6 µM | Potency [7] | outcome [8] | activity change, negative = inhibition [9] 0.271% | Potency [11] | activity, negative = inhibition [12, 15] 1.83% | activity, negative = inhibition [12, 16] 0.223% | Potency (C2A) | Potency (CP217) | Potency (CP238) | Potency (CP250) | Potency (FAB9) | Potency (JCK) | Potency (PC49) | Potency (SC27B)
-15.8%: max response [9, 14]
-16.1%: max response [9, 13]

CC(=O)N[C@@H](CC(=O)O)C(=O)O
-4.28%: max response [9, 14]
-3.12%: max response [9, 13]
inactive: outcome [1] | Potency [2] | activity change, negative = inhibition [3] -10.7% | outcome [4] | Potency [5] > 20.6 µM | Potency [6] > 20.6 µM | Potency [7] | outcome [8] | activity change, negative = inhibition [9] -1.04% | Potency [10]

COc1ccc([C@@H]2CC(=O)c3c(O)cc(O[C@H]4O[C@@H](CO[C@H]5O[C@@H](C)[C@@H](O)[C@@H](O)[C@@H]5O)[C@@H](O)[C@@H](O)[C@@H]4O)cc3O2)cc1O
inactive: outcome [1] | Potency [2] | activity change, negative = inhibition [3] 6.75% | outcome [4] | Potency [5] > 20.6 µM | Potency [6] > 20.6 µM | Potency [7] | outcome [8] | activity change, negative = inhibition [9] -0.902% | Potency [10] | Potency [11] | activity, negative = inhibition [12, 15] 5.87% | activity, negative = inhibition [12, 16] -4.16% | Potency (C2A) | Potency (CP217) | Potency (CP238) | Potency (CP250) | Potency (FAB9) | Potency (JCK) | Potency (PC49) | Potency (SC27B)
-8.76%: max response [9, 14]
-12%: max response [9, 13]

NC(=O)c1ncn([C@H]2O[C@@H](CO)[C@@H](O)[C@@H]2O)n1
inactive: outcome [1] | Potency [2] | activity change, negative = inhibition [3] -18.7% | outcome [4] | Potency [5] > 20.6 µM | Potency [6] > 20.6 µM | Potency [7] | outcome [8] | activity change, negative = inhibition [9] 1.03% | Potency [10]
-8.81%: max response [9, 13]
-7.48%: max response [9, 14]
